Source: PubChem
The entries come from a sample that favours hits as a whole.
KDM5B inhibitor = Primary screen for KDM5B Histone Demethylases FDH-coupled qHTS. Lysine-specific demethylase 5B (Homo sapiens), Q9UGL1. KDM5B demethylase, FDH-coupled NADH fluorescence (FDH is formaldehyde dehydrogenase). Potency, µM (doses to about 57.7 µM), most hits filed as inhibitors. actives 2.6% (n = 220,000). AID 1347165, 2019; active = well fitted inhibition curve with a large enough effect; also: 0% is about no effect; nearly all actives have a fitted effect of over 70% in size
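Inhibition is measured as reduced NADH fluorescence generation from FDH coupling to formaldehyde release. Truncated KDM5BΔAP at 200 nM final acts on H3K4me3 peptide (12.5 µM in substrate mix) in pH 7.5 HEPES buffer with Tween-20, 30 min, room temperature.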
Starred values were filed as active, the others as inactive; i = inactive. Potency is read from the fitted curve at half-maximal effect.

SMILES	KDM5B inhibitor
O=C(C1CCCC1)N1Cc2ccccc2CC2(CCN(Cc3ccccn3)C2)C1 (stereo not given)	i
CC(C)NC(=O)c1ccnc(-c2ccccc2S(=O)(=O)NC(C)(C)C)c1	i
CCn1nc(CC(C)C)cc1C(=O)N1CCN(S(=O)(=O)CC)CC1	i
COc1ccccc1-c1nc2cnccn2c1NCCC(=O)Nc1ccc2c(c1)OCO2	28µM*
O=C(c1nc(-c2cccc(C(F)(F)F)c2)c2ccccn12)N1CCOCC1	28µM*
Cc1cc(NC(=O)CCc2ncc(-c3ccccc3F)o2)no1	i
O=C(O)C(c1c[nH]c2cc(Cl)ccc12)N1CCN(c2ccc(F)cc2)CC1 (stereo not given)	i
O=C([C@@H]1CCCN1Cc1cc(=O)c2cc(F)ccc2[nH]1)N1CCCCC1	28µM*
Cc1cccc(Cn2c(CN3CCC(C(=O)NCc4cccnc4)CC3)cc3ccccc32)c1	i
O=C(Nc1ccc(Cl)cc1Cl)c1cc2cccnn2n1	i
CN(Cc1ccc(C(=O)NCC(F)(F)F)cc1)C(=O)CCc1ccccc1	i
CC(C)CN1CC[C@H](c2nc3ncccc3[nH]2)C1	i
CC(=O)N1CCNc2cc(-c3ccc(Oc4ccccc4)cc3)ncc2C1	i
COc1ccc(CO[C@H]2COCCN(c3nc4ccccc4o3)C2)cc1	i
Cc1cn2nc(C(=O)NC(C)c3ccc(F)cc3)cc2c(N2CCCC2)n1 (stereo not given)	i
CCc1cccc(NC(=O)c2c(OC)cc(=O)n3c2CCCC3)c1	i
CCOc1ccc2oc(C(=O)OCC(=O)c3cccs3)c(C)c2c1	i
CC(C)(C)OC(=O)N1CCC(c2c(C(=O)NCCc3ccccc3)cnn2-c2ccc(F)cc2)CC1	i
O=C(O)[C@H]1C[C@@H](C(=O)N2CCCC2)CN(Cc2ccc(F)cc2F)C1	i
CCN(CC)S(=O)(=O)c1ccc(NN=C2CCN(C(C)C)CC2)c([N+](=O)[O-])c1	i
CCc1ccc(N2CC(c3noc(-c4ccncc4)n3)CC2=O)cc1 (stereo not given)	i
COc1cc(OC)cc(C(=O)N2CCN(C(=O)c3cccs3)CC2)c1	i
CS(=O)(=O)N1CCCC(C(=O)NC2CCCCC2)CCNC(=O)CC1 (stereo not given)	i
O=C(Nc1cccc(Cl)c1)c1cnc2c(c1)N(Cc1ccccc1)CCC2	35µM*
O=C(NCCN1CCOCC1)C1CC(=O)N(c2n[nH]c3ccccc23)C1 (stereo not given)	i
SMILES	KDM5B inhibitor
Cc1ccc(Cl)cc1NC(=O)Cn1c(C)nc2c(sc3cccc(F)c32)c1=O	i
Cc1[nH]c2ccccc2c1/C=C(\C#N)c1nc2ccccc2[nH]1	i
COc1ccccc1-c1nc(C(=O)NCc2cccnc2)n2ccncc12	79µM*
CC(C)c1noc(CN(C)C(=O)c2cc(-c3cnn(C)c3)nc3ccccc23)n1	28µM*
O=C(OCCF)N1CCC(Oc2cnc3c(ccn3-c3cncnc3)c2)CC1	i
COCCN1Cc2nc(Nc3ccc(F)c(Cl)c3)ccc2OCC1=O	i
O=C(C1CCCC1)N1CCC(CCOc2ccc(F)cc2)C1 (stereo not given)	i
COC1CCN(c2ccc(-c3nc(COc4ccccc4)no3)cn2)CC1	28µM*
COc1ccc(NC(=O)CNC(=O)Cc2ccccc2)cc1	i
Cc1cccc(NC(=O)CSc2nc(-c3ccccc3)cc(=O)[nH]2)c1C	i
CN(C)C(=O)Cc1cccc(N)c1	i
COc1ccc(-c2[nH]nc3ncc(C(=O)NCc4ccc(F)cc4)nc23)c(C)c1	i
O=C(Cc1c[nH]c2ccccc12)NCc1cn2ccccc2n1	i
N#Cc1ccc(CN2CCC[C@H]2c2nc(-c3ccnc(N4CCOCC4)c3)no2)cc1	35µM*
COc1ccc(C(=O)N2CCc3nc(C)nc(-c4ccc(O)cc4)c3C2)cc1	i
COc1ccc(Cl)cc1-c1ccc2c(c1)C(=O)N1C[C@@H](NS(=O)(=O)c3ccc(F)cc3)C[C@H]1C(=O)N2	32µM*
COCCN1C(=O)c2cccn2CC1CNC(=O)c1ccsc1 (stereo not given)	i
CCc1noc(-c2cn(C3CCN(C(=O)COc4ccccc4)CC3)nn2)n1	i
c1csc(CN2CCn3c(nnc3C3CCCNC3)C2)c1 (stereo not given)	i
CC(C)c1nc2nccc(-c3ccccc3)n2n1	28µM*
Cc1cn2nc(C(=O)Nc3cccc(F)c3C)cc2c(N(C)Cc2ccccc2)n1	28µM*
O=C(Cn1ccccc1=O)Nc1ccc(F)cc1Cl	i
O=C(Nc1ccc(C(F)(F)F)cc1)C1(c2cccs2)CCOCC1	i
Cc1ccc(F)cc1-c1nccc2c(=O)cc(N(C)C)oc12	40µM*
CN(CCOc1ccccc1)C(=O)C1CCC(=O)N(CCCN2CCOCC2)C1 (stereo not given)	i
SMILES	KDM5B inhibitor
COc1ccc(-c2nnc3ccc(N4CCC(c5ccccc5)CC4)nn23)nc1	35µM*
O=C(Cn1nc2c(cc1=O)CCCC2)NCCCN1CCOCC1	i
Cc1c(C(=O)N(C)C)sc2c1c(=O)n(-c1ccc(Cl)cc1)c(=O)n2Cc1ccccc1F	i
CCC(C)NC(=O)C(NC(=O)c1ccccc1F)C1CCN(C(=O)c2ccc(OC)cc2)CC1 (stereo not given)	i
CC(C)CC(NC(=O)OC(C)(C)C)C(=O)O (stereo not given)	i
O=C1CC(c2noc(-c3ccc4c(c3)OCO4)n2)CN1c1ccc(Cl)cc1 (stereo not given)	28µM*
O=C(NC1CCC(c2ccccc2)CC1)c1ccncc1 (stereo not given)	i
NC(=O)[C@@H]1C[C@H](Oc2cccnc2)CN1C(=O)c1ccc2ccccc2n1	i
CCC(C)N1C(=O)S/C(=C\c2cn(C)c3ccccc23)C1=O (stereo not given)	i
COc1cccc(CSc2nc3n(n2)C(c2ccc(C(=O)O)cc2)C(C(=O)Nc2ccccc2)=C(C)N3)c1 (stereo not given)	i
COc1ccccc1-c1cc(C(=O)N2CCCC2)c2cnn(C)c2n1	i
CCn1cnc2c1c(=O)n(CC(=O)Nc1ccc3c(c1)OC(F)(F)O3)c(=O)n2Cc1ccccc1	i
COc1cccc2sc(NC(=O)c3ccc4c(c3)OCCO4)nc12	i
O=C(O)CCn1ncc2cc(OCC3CCN(C(=O)C4CCCC4)CC3)ccc21	i
Cc1cn2nc(C(=O)Nc3ccc(Cl)cc3C)cc2c(N(C)Cc2ccccc2)n1	i
COCCn1cc(CN(C)Cc2ccccc2)ccc1=O	i
Cc1noc(C)c1CCC(=O)N[C@@H]1CN(c2ccncn2)C[C@H]1CN(C)C	i
O=C(Cc1cccc(F)c1)N1CC(F)(F)C[C@H]1c1nc(C2CC2)no1	i
COCc1cc(C)nc(SCC(=O)Nc2ccc3[nH]c(=O)[nH]c3c2)c1C#N	i
COc1ccc(-c2cn3nc(N4CCCC(C(=O)NCc5ccccc5Cl)C4)sc3n2)cc1 (stereo not given)	i
O=C(NCCc1cnc(-c2ccccc2)[nH]1)c1ccc(-c2ccccc2)cc1	i
COc1nc2nc(CCc3ccccc3)n(C)c2cc1-c1ccc(CO)cc1	35µM*
CN(CCc1nc2c([nH]1)CC(C)(C)CNC2=O)c1ccccc1	i
Cn1ncc2c(C(=O)NCc3cccnc3)cc(-c3ccc(Cl)cc3Cl)nc21	79µM*
Cc1ccccc1C(=O)N1CCC(n2cc(-c3nc(-c4ccccc4)no3)nn2)C1 (stereo not given)	i
COc1ccccc1N1CCN(C(=O)C[C@@H]2C[C@@H](C(C)C)[C@H](CC#N)C=C2C)CC1	i
O=C(Cc1cccc2ccccc12)NCCc1ccccn1	i
Cc1noc2nc3c(c(C(=O)N[C@H]4CC[C@H]4N)c12)CCC3	i
COc1cccc(COC2CN(C(=O)CCn3nccc3C)CC(=O)N(Cc3ccccn3)C2)c1 (stereo not given)	i
